This note sets out measurements from the antibiotic and cytotoxicity screens of Wong et al. (2023).

The structures appear in SMILES notation. Hit rate of the full screen: of about 39,000 compounds, about 1,500 (3.8%) were called active. The entries come from a sample that favours actives as a whole.

The subject of this assay is HSkMC (human skeletal muscle cells). The assay is described as follows: cytotoxicity call (relative viability < 0.9). The note with it: 10 µM.
On to `C[C@H](CO)N1C[C@H](C)[C@@H](CN(C)CC2CCCCC2)OCCCC[C@H](C)Oc2ccc(NC(=O)Nc3cccc4ccccc34)cc2C1=O`, for which the cytotoxicity call was “inactive”.
As for `COC(=O)CCCCCCC(=O)Nc1ccc([C@H]2O[C@@H](CSc3nc(-c4ccccc4)c(-c4ccccc4)o3)C[C@H](c3ccc([N+](=O)[O-])cc3)O2)cc1`, the cytotoxicity call is “inactive”.
The result for `C[C@@H]1CN([C@H](C)CO)C(=O)Cc2cc(NS(C)(=O)=O)ccc2O[C@@H]1CN(C)Cc1ccc(C(F)(F)F)cc1` reads “inactive”.
On to `C[C@@H]1CN([C@H](C)CO)C(=O)c2cc(NC(=O)Nc3ccc(C(F)(F)F)cc3)ccc2O[C@@H](C)CCCCO[C@@H]1CN(C)S(=O)(=O)c1cn(C)cn1`, for which the cytotoxicity call is “inactive”.
The entry for `C[C@@H]1CN([C@@H](C)CO)C(=O)c2cc(NC(=O)Nc3ccc4c(c3)OCO4)ccc2O[C@H]1CN(C)Cc1ccc(Cl)c(Cl)c1` is “inactive”.
As to `COc1ccc(S(=O)(=O)Nc2ccc3c(c2)C(=O)N([C@@H](C)CO)C[C@@H](C)[C@H](CN(C)Cc2ccc(C(F)(F)F)cc2)OCCCC[C@@H](C)O3)cc1`, the cytotoxicity call is “active”.
Take `Cc1ccc(S(=O)(=O)N(C)C[C@@H]2OCCCC[C@@H](C)Oc3ccc(NS(C)(=O)=O)cc3C(=O)N([C@@H](C)CO)C[C@H]2C)cc1`: the cytotoxicity call was “inactive”.
With `C[C@H]1CN([C@@H](C)CO)C(=O)c2cccc(NC(=O)c3ccc(-c4nccs4)cc3)c2O[C@H]1CN(C)Cc1ccc(Cl)c(Cl)c1`, the cytotoxicity call was “inactive”.
The entry for `C[C@@H]1CN([C@H](C)CO)C(=O)Cc2cc(NC(=O)Cc3cn(C)c4ccccc34)ccc2O[C@H]1CN(C)Cc1ccc(Cl)c(Cl)c1` is “active”; for `COCCOC(=O)N1C(=O)[C@@]2(c3cc(C#CC4=CCCCC4)ccc31)[C@H](c1ccccc1OCCO)N1[C@H](c3ccccc3)[C@H](c3ccccc3)OC(=O)[C@H]1[C@@H]2C(=O)N1CCc2cc(OC)c(OC)cc2C1` it is “inactive”.
The entry for `C[C@@H]1CN([C@@H](C)CO)C(=O)c2cccc(NC(=O)Nc3ccc(C(F)(F)F)cc3)c2O[C@H]1CN(C)Cc1ccc(C(=O)Nc2ccccc2N)cc1` is “inactive”; for `Cc1noc(C)c1NC(=O)Nc1ccc2c(c1)C(=O)N([C@H](C)CO)C[C@H](C)[C@H](CN(C)C(=O)Nc1cccc3ccccc13)OCCCC[C@H](C)O2` it is “active”.
Turning to `COc1ccc(S(=O)(=O)Nc2ccc3c(c2)C(=O)N([C@H](C)CO)C[C@H](C)[C@H](CN(C)S(C)(=O)=O)OCCCC[C@@H](C)O3)cc1`, the cytotoxicity call is “inactive”.
The result for `C[C@@H]1CCCCO[C@@H](CN(C)C(=O)Nc2ccc(F)cc2)[C@@H](C)CN([C@@H](C)CO)C(=O)c2cc(NC(=O)Nc3ccc(F)cc3)ccc2O1` reads “inactive”; that for `COc1ccc(S(=O)(=O)Nc2ccc3c(c2)CC(=O)N([C@H](C)CO)C[C@H](C)[C@@H](CN(C)Cc2ccc(Cl)c(Cl)c2)O3)cc1`, “inactive”; that for `COc1ccc(S(=O)(=O)N(C)C[C@H]2Oc3ccc(N(C)C)cc3C(=O)N([C@@H](C)CO)C[C@@H]2C)cc1`, “inactive”.
As for `C=CC(=O)Nc1cccc(Nc2nc(Nc3ccc(NC4CN(CCF)C4)cc3OC)ncc2C(F)(F)F)c1`, the cytotoxicity call is “active”.
The result for `O=C(C[C@H]1C[C@@H]2c3cc(NC(=O)Nc4ccc(C(F)(F)F)cc4)ccc3O[C@@H]2[C@H](CO)O1)NC1CCCCC1` reads “inactive”.
On to `Cc1noc(C)c1NC(=O)Nc1ccc2c(c1)C(=O)N([C@H](C)CO)C[C@@H](C)[C@H](CN(C)Cc1ccc(C(=O)O)cc1)OCCCC[C@@H](C)O2`, for which the cytotoxicity call was “inactive”.
`CS(=O)(=O)O.Oc1ccc(C2CNCCc3c2cc(O)c(O)c3Cl)cc1` (configuration not stated): the cytotoxicity call is “inactive”.
Turning to `NC(=O)CC(N)=S`, the cytotoxicity call is “inactive”.
The result for `COc1cccc(OCc2ccc(Cn3nc(NC(=O)NCc4ccc(F)cc4)c4ccccc43)cc2)c1` reads “inactive”; that for `C[C@H](CO)N1C[C@H](C)[C@@H](CN(C)S(=O)(=O)c2cccs2)Oc2c(NC(=O)c3cnccn3)cccc2C1=O`, “inactive”.
As for `Cc1noc(C)c1S(=O)(=O)Nc1ccc2c(c1)C(=O)N([C@@H](C)CO)C[C@@H](C)[C@@H](CN(C)CC1CCCCC1)OCCCC[C@H](C)O2`, the cytotoxicity call is “inactive”.
With `O=C(Cc1ccncc1)Nc1ccc2c(c1)[C@@H]1C[C@H](CC(=O)N3CCc4ccccc4C3)O[C@@H](CO)[C@@H]1O2`, the cytotoxicity call was “inactive”.
The result for `COc1ccc(S(=O)(=O)Nc2ccc3c(c2)C(=O)N([C@@H](C)CO)C[C@H](C)[C@H](CN(C)Cc2ccc(Cl)c(Cl)c2)O3)cc1` reads “inactive”.
As to `Cc1ccc2c(c1)/C(=C/c1ccncc1)c1cc3ccccc3nc1-2`, the cytotoxicity call is “inactive”.
Take `COC1=C(N)C(=O)c2nc(-c3nc(C(=O)O)c(C)c(-c4ccc(OC)c(OC)c4O)c3N)ccc2C1=O`: the cytotoxicity call was “active”.
Take `C[C@@H]1CN([C@H](C)CO)C(=O)c2cc(NC(=O)NC3CCCCC3)ccc2O[C@@H]1CN(C)Cc1ccc(Oc2ccccc2)cc1`: the cytotoxicity call is “inactive”.
The result for `C[C@H]1CN([C@@H](C)CO)S(=O)(=O)c2ccc(C#CC3(O)CCCC3)cc2O[C@@H]1CN(C)C(=O)Cc1ccncc1` reads “inactive”; that for `COc1ccc(CN(C)C[C@H]2Oc3c(NC(=O)c4ccc(-c5nccs5)cc4)cccc3C(=O)N([C@H](C)CO)C[C@@H]2C)cc1`, “inactive”.
The entry for `C[C@@H]1CN([C@H](C)CO)C(=O)c2cc(NS(=O)(=O)c3ccc(Cl)cc3)ccc2O[C@H]1CN(C)Cc1ccc(Cl)c(Cl)c1` is “inactive”; for `COc1ccccc1C#Cc1cnc2c(c1)C(=O)N([C@@H](C)CO)C[C@@H](C)[C@@H](CN(C)S(=O)(=O)c1cn(C)cn1)O2` it is “inactive”; for `C[C@H]1CN([C@@H](C)CO)C(=O)c2cccc(NS(=O)(=O)c3cccs3)c2O[C@H]1CN(C)S(=O)(=O)c1cccs1` it is “inactive”.
Regarding `COc1ccc(S(=O)(=O)Nc2ccc3c(c2)C(=O)N([C@H](C)CO)C[C@@H](C)[C@@H](CN(C)Cc2ccc(C(F)(F)F)cc2)OCCCC[C@@H](C)O3)cc1`, the cytotoxicity call was “active”.
The result for `C[C@H](CO)N1C[C@H](C)[C@@H](CN(C)C(=O)Nc2ccc(C(F)(F)F)cc2)Oc2c(NC(=O)Nc3ccc(C(F)(F)F)cc3)cccc2C1=O` reads “active”.
As to `C[C@H](CO)N1C[C@H](C)[C@H](CN(C)Cc2ccc(Cl)c(Cl)c2)Oc2c(NC(=O)Nc3ccc(F)cc3)cccc2C1=O`, the cytotoxicity call was “inactive”.
For the compound `C[C@@H]1CCCCO[C@@H](CN(C)C(=O)Nc2cccc3ccccc23)[C@H](C)CN([C@H](C)CO)C(=O)c2cc(NS(=O)(=O)c3cn(C)cn3)ccc2O1`, the cytotoxicity call is “inactive”.
Consider `C[C@@H]1CCCCO[C@H](CN(C)C(=O)C2CCCCC2)[C@H](C)CN([C@H](C)CO)C(=O)c2cc(NC(=O)Cc3ccccc3)ccc2O1`, for which the cytotoxicity call is “inactive”.
The entry for `C[C@H]1CCN=C(N)S1` is “inactive”; for `NC(=O)[C@H]1[C@@H]2C(=O)O[C@@H](c3ccccc3)[C@@H](c3ccccc3)N2[C@@H](c2ccccc2OCCO)[C@]12C(=O)Nc1ccc(C#CC3=CCCCC3)cc12` it is “active”; for `COc1ccc(C#Cc2ccc([C@H]3[C@@H](CO)N4CCCCN(S(=O)(=O)c5cn(C)cn5)C[C@H]34)cc2)cc1` it is “active”.
The result for `COc1cccc(S(=O)(=O)Nc2ccc3c(c2)[C@H]2C[C@H](CC(=O)NCCc4ccccc4)O[C@H](CO)[C@H]2O3)c1` reads “inactive”; that for `CC(C)NC(=O)Nc1ccc2c(c1)C(=O)N([C@@H](C)CO)C[C@H](C)[C@@H](CN(C)Cc1ccc3c(c1)OCO3)O2`, “inactive”; that for `COc1ccc(S(=O)(=O)N(C)C[C@@H]2Oc3ccc(NS(=O)(=O)c4cn(C)cn4)cc3C(=O)N([C@H](C)CO)C[C@H]2C)cc1`, “inactive”.
The entry for `C[C@H](CO)N1C[C@H](C)[C@H](CN(C)Cc2ccc(-c3ccccc3)cc2)Oc2c(NC(=O)Nc3ccc(F)cc3)cccc2C1=O` is “inactive”; for `CN(C)Cc1cn(CC[C@H]2CC[C@@H](NC(=O)Cc3cccnc3)[C@H](CO)O2)nn1` it is “inactive”.
In the case of `C[C@H]1CN([C@@H](C)CO)C(=O)Cc2cc(NC(=O)Nc3ccc(C(F)(F)F)cc3)ccc2O[C@H]1CN(C)C(=O)Nc1cccc2ccccc12`, the cytotoxicity call was “inactive”.
With `O=C(NCCCN1CCOCC1)Nc1ccc(Cc2ccc(NC(=O)NCCCN3CCOCC3)cc2)cc1`, the cytotoxicity call is “inactive”.
The entry for `Cc1noc(C)c1S(=O)(=O)Nc1cccc2c1O[C@H](CN(C)S(=O)(=O)c1ccccc1)[C@H](C)CN([C@@H](C)CO)C2=O` is “inactive”.
For `COCCN1CCO[C@@H]2CN(Cc3cnn(C)c3)C[C@@H]21`, the cytotoxicity call is “inactive”.
The result for `N#CC1(C#N)[C@H](c2ccccc2)[C@@H]1C(N)=O` reads “inactive”; that for `CO[C@H]1O[C@H](CO)[C@@H](OC(=O)Nc2ccccc2-c2ccccc2)[C@H](OC(=O)Nc2ccccc2-c2ccccc2)[C@@H]1OC(=O)Nc1ccccc1-c1ccccc1`, “inactive”; that for `CCOC(=O)C1CCN(S(=O)(=O)c2c(C)n(C)c(=O)n(C)c2=O)CC1`, “inactive”.
For `C[C@@H]1CN([C@H](C)CO)C(=O)c2cc(NC(=O)Nc3ccccc3)ccc2O[C@@H](C)CCCCO[C@H]1CN(C)C(=O)C1CCCCC1`, the cytotoxicity call was “inactive”.
The entry for `COc1ccc(S(=O)(=O)Nc2ccc3c(c2)C(=O)N([C@H](C)CO)C[C@H](C)[C@@H](CN(C)Cc2ccc(C(F)(F)F)cc2)OCCCC[C@H](C)O3)cc1` is “inactive”; for `C[C@H](CO)N1C[C@H](C)[C@H](CN(C)C(=O)Nc2ccc(C(F)(F)F)cc2)Oc2ccc(NC(=O)CCC(F)(F)F)cc2CC1=O` it is “inactive”.
In the case of `Cc1noc(C)c1S(=O)(=O)Nc1ccc2c(c1)CC(=O)N([C@@H](C)CO)C[C@H](C)[C@H](CN(C)Cc1ccccc1)O2`, the cytotoxicity call is “inactive”.
For the compound `C[C@H]1CN([C@@H](C)CO)C(=O)c2cccc(NC(=O)c3ccc(-c4nccs4)cc3)c2O[C@@H]1CN(C)Cc1ccc(Cl)c(Cl)c1`, the cytotoxicity call was “active”.
Take `C[C@]12C[C@]3(O)O[C@@H](O1)[C@]1(COC(=O)c4ccccc4)[C@H]3C[C@@]12O[C@@H]1O[C@H](CO)[C@@H](O)[C@H](O)[C@H]1O`: the cytotoxicity call is “inactive”.
The entry for `CN1CCN(C(=O)C[C@H]2C=C[C@@H](NC(=O)Cc3ccccn3)[C@H](CO)O2)CC1` is “inactive”.
